Measured values as given in PubChem BioAssay (NCI).
Compounds without any hit were thinned out: in the full panel of roughly 79,000, 15% have a hit. No stated cut-off is given here; in the data, active means growth inhibition above about 70%; inactive means the rest.

Assays:
[1] = NCI Yeast Anticancer Drug Screen. Data for the rad50 strain (AID 155);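 further: 0% = growth of vehicle-only cultures of the same strain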; settings: S. cerevisiae rad50 strain growth inhibition; at 50.0 µM; hits give high values
Procedure, shortened: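 DNA repair mutant yeast, compound exposure, growth read-out; inhibition is taken relative to vehicle.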

[2] = NCI Yeast Anticancer Drug Screen. Data for the mec2-1 strain (AID 157); settings: S. cerevisiae mec2-1 strain, at 50.0 µM, hits give high values
Procedure, shortened: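 Cells of the genetically defined mec2-1 yeast strain are incubated with test compound. Inhibition of growth is calculated against vehicle-treated controls.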

[3] = NCI Yeast Anticancer Drug Screen. Data for the sgs1 mgt1 strain (AID 161);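 further: 0% = growth of cultures given vehicle only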; settings: S. cerevisiae sgs1 mgt1 strain, at 50.0 µM, hits give high values
Procedure, shortened: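 Test agents were incubated with a DNA-repair-mutant yeast strain. Growth was then read and compared against vehicle-treated controls.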

[4] = NCI Yeast Anticancer Drug Screen. Data for the cln2 rad14 strain (AID 165);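 further: 0% = growth equal to vehicle treated cultures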; settings: S. cerevisiae cln2 rad14 strain, at 50.0 µM, hits give high values
Procedure, shortened: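 The screen exposed genetically defined yeast (cln2 rad14) to test compounds and scored growth inhibition relative to vehicle-treated controls.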

[5] = NCI Yeast Anticancer Drug Screen. Data for the bub3 strain (AID 167); settings: S. cerevisiae bub3 mutant strain, at 50.0 µM, hits give high values
Procedure, shortened: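 In this screen, a yeast mutant lacking normal mitotic checkpoint function is challenged with compound. Relative growth versus vehicle gives the inhibition value.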

[6] = NCI Yeast Anticancer Drug Screen. Data for the mlh1 rad18 strain (AID 175); settings: S. cerevisiae mlh1 rad18 strain growth inhibition; at 50.0 µM; hits give high values
Procedure, shortened: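 Compound-treated yeast growth, normalised to vehicle controls. Strain bears defined DNA repair mutations.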

Measured: growth inhibition

O=C(Nc1ccccc1)N1CC2(CN1)CNN(C(=O)Nc1ccccc1)C2
inactive: [1] -3.35% | [2] -3.25% | [3] 15.7% | [4] -8% | [5] -3.35% | [6] -9.75%

Cc1c(C(=O)/C=C/c2ccc(N(C)C)cc2)c(=O)n(-c2ccccc2)n1C
inactive: [1] -7% | [2] -45.1% | [3] -36.1% | [4] -8.85% | [5] -29.7% | [6] -20.1%

CCC1(O)CC2C3C(C(=O)OC)=C4Nc5ccccc5C45CCN(C31)C25 (stereo unspecified)
inactive: [1] 6.2% | [2] -6.3% | [3] 3.35% | [4] 11.8% | [5] 1.9% | [6] -2.1%

COc1ccc(COC(=O)Nc2cccc(Cl)c2C)cc1
inactive: [1] -1.2% | [2] 8.95% | [3] 14.8% | [4] -25.7% | [5] -8.85% | [6] -3.2%

O=C1c2ccccc2-c2cc(Cl)c(Cl)cc21
inactive: [1] 13.4% | [2] 2.1% | [3] 13.7% | [4] 17.1% | [5] -1.8% | [6] -22.2%

Cc1cn(C2CCCCC2O)c(=O)[nH]c1=O (stereo unspecified)
inactive: [1] -15.8% | [2] -14% | [3] -2.85% | [4] 12.6% | [5] -15.1% | [6] -16.9%

Oc1cccc2c(O)cccc12
inactive: [1] 0.55% | [2] 22.8% | [3] 26.4% | [4] -9.55% | [5] 25.5% | [6] 32.8%

CC1=CC(=O)N(n2c(-c3ccccc3)n[nH]c2=O)C1=O
inactive: [1] -26.9% | [2] -12.9% | [3] -4.45% | [4] 7.95% | [5] -13.2% | [6] 5.3%

COc1ccc(-c2cc(C(O)C3CCCCN3)c3ccccc3n2)cc1 (stereo unspecified)
inactive: [1] 4.15% | [2] -42% | [3] -20.9% | [4] 11.7% | [5] -31.1% | [6] -10.1%

O=[N+]([O-])c1ccc(-c2nc3ncncc3[nH]2)cc1
inactive: [1] 13.2% | [2] -3.25% | [3] -0.75% | [4] 13.1% | [5] 5.05% | [6] 7.25%

NNS(=O)(=O)c1ccc(N)cc1
inactive: [1] 5.6% | [2] 1.3% | [3] -5.4% | [4] -35% | [5] 18.8% | [6] 5.15%

Nc1nc(-c2ccc(F)cc2)cc(-c2cc(-c3ccc(F)cc3)nc(N)n2)n1
inactive: [1] -17.1% | [2] -2.75% | [3] -20.9% | [4] -2% | [5] -7.15% | [6] 2.15%

CC(=O)N(CCCCNC(=O)C(F)(F)F)CCCNC(=O)C(F)(F)F
inactive: [1] 2.7% | [2] -6.5% | [3] 6.55% | [4] 5.15% | [5] -26.8% | [6] -58.5%

O=C(/C=C/c1ccccc1)Cc1nc2nnc(NC(=O)Nc3ccc(Cl)cc3)n2[nH]c1=O
inactive: [1] -9.15% | [2] 1.85% | [3] 1.5% | [4] -8.05% | [5] 6.15% | [6] 4.65%

CCCCC(CC)C1OCC(O)CO1 (stereo unspecified)
inactive: [1] 8.8% | [2] 3.3% | [3] 2.55% | [4] 5.1% | [5] -13.2% | [6] -14.3%

Nc1nc(N)nc(SCC(=O)O)n1
inactive: [1] 8.55% | [2] -23.2% | [3] 2% | [4] 3.15% | [5] -2.05% | [6] 14.9%

Cc1cc(C)n2nc3c4ccsc4ncc3c2n1
inactive: [1] -5.2% | [2] -5.45% | [3] -15.9% | [4] 2.45% | [5] 0.1% | [6] -6.8%

CCCCCCCCCCCC(=O)N/N=C/c1ccccc1OC
inactive: [1] -0.65% | [2] 7.25% | [3] -10.3% | [4] -18.8% | [5] 4% | [6] 12.6%

CCCOC(C)OCCC#CCC(C)OC(=O)CC(Cl)(Cl)Cl (stereo unspecified)
inactive: [1] -13.8% | [2] -21.4% | [3] 10.7% | [4] -5.35% | [5] -16.1% | [6] -9.35%

CC1CCOC2(CCCCC2)O1 (stereo unspecified)
inactive: [1] -12.6% | [2] -7.15% | [3] -8.85% | [4] -32.9% | [5] -2.65% | [6] 16.2%

C#CC(O)C(CC)CCCC (stereo unspecified)
inactive: [1] -11.1% | [2] -46.5% | [3] -14.7% | [4] -10.4% | [5] -12.8% | [6] 13.8%
